Measurements from PubChem BioAssay (NCI).
The panel holds about 79,000 compounds, 15% with a hit somewhere; the sample as a whole holds those more often. Unmarked numbers belong to inactive results. Calls of active or inactive are those of the source. No stated cut-off is given here; in the data, active means growth inhibition above about 70%; inactive means the rest.

What was measured:
[1] = NCI Yeast Anticancer Drug Screen. Data for the rad52 strain (AID 147);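 further: 0% = growth of vehicle-treated control cultures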; details: S. cerevisiae rad52 mutant growth inhibition, hits give high values
Outline: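 Inhibition of yeast growth, referenced to vehicle controls, was the measured output for a strain with defective DNA damage repair.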

[2] = NCI Yeast Anticancer Drug Screen. Data for the wt1 strain (AID 149);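 further: 0% = growth of vehicle-treated wt1 cultures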; details: S. cerevisiae wt1 strain (SPY 50644) growth inhibition, hits give high values
Outline: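 Growth inhibition read against vehicle controls after compound exposure of the wt1 yeast strain.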

[3] = NCI Yeast Anticancer Drug Screen. Data for the rad50EPP+ strain (AID 151);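 further: 0% = growth of vehicle-treated control cultures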; details: S. cerevisiae rad50 mutant strain, hits give high values
Outline: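 Genetically defined yeast (rad50EPP+, DNA damage repair alteration) is grown with compound, and inhibition of growth is expressed relative to vehicle-treated controls.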

[4] = NCI Yeast Anticancer Drug Screen. Data for the mgt1 strain (AID 153); details: S. cerevisiae mgt1 mutant growth inhibition, hits give high values
Outline: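 In the mgt1 strain, test compounds were added and growth inhibition was determined relative to vehicle-treated controls.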

[5] = NCI Yeast Anticancer Drug Screen. Data for the rad50 strain (AID 155);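 further: 0% = growth of vehicle-only cultures of the same strain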; details: S. cerevisiae rad50 strain growth inhibition, hits give high values
Outline: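 Readout: growth inhibition relative to vehicle-treated cultures. Compound exposure was carried out in a genetically defined yeast strain deficient in DNA damage repair.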

[6] = NCI Yeast Anticancer Drug Screen. Data for the mec2-1 strain (AID 157); details: S. cerevisiae mec2-1 strain, hits give high values
Outline: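 Each compound was tested on mec2-1 yeast, a strain altered in DNA damage repair or cell cycle control. Growth inhibition is reported relative to vehicle.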

[7] = NCI Yeast Anticancer Drug Screen. Data for the rad14 strain (AID 159);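 further: 0% = growth of vehicle-treated control cultures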; details: S. cerevisiae rad14 strain growth inhibition, hits give high values
Outline: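 Growth inhibition vs vehicle controls; genetically altered yeast strain (DNA damage repair defect) treated with test compounds.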

[8] = NCI Yeast Anticancer Drug Screen. Data for the sgs1 mgt1 strain (AID 161);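 further: 0% = growth of cultures given vehicle only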; details: S. cerevisiae sgs1 mgt1 strain, hits give high values
Outline: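 Read-out: growth inhibition vs vehicle controls. Cells: mutant yeast strain deficient in DNA damage repair.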

[9] = NCI Yeast Anticancer Drug Screen. Data for the CLN2oe strain (AID 163);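 further: 0% = growth of vehicle-only control cultures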; details: S. cerevisiae CLN2oe strain, hits give high values
Outline: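 First, the altered yeast strain was treated with each compound; second, its growth was measured; finally, inhibition was derived by comparison with vehicle controls.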

[10] = NCI Yeast Anticancer Drug Screen. Data for the cln2 rad14 strain (AID 165);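 further: 0% = growth equal to vehicle treated cultures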; details: S. cerevisiae cln2 rad14 strain, hits give high values
Outline: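 Test compounds were added to cln2 rad14 yeast cultures; inhibition of growth was then determined by comparison with vehicle treatment.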

[11] = NCI Yeast Anticancer Drug Screen. Data for the bub3 strain (AID 167); details: S. cerevisiae bub3 mutant strain, hits give high values
Outline: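 Readout: yeast growth inhibition, expressed relative to vehicle-only wells. The test organism is a mutant strain from a panel with lesions in DNA repair or checkpoint genes.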

[12] = NCI Yeast Anticancer Drug Screen. Data for the wt2 strain (AID 169);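 further: 0% = growth of vehicle-treated yeast cultures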; details: S. cerevisiae wt2 strain growth inhibition, hits give high values
Outline: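 The panel's yeast strains carry defined changes in DNA repair or cell cycle genes. Each strain is grown with compound, and growth loss is scored relative to vehicle.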

[13] = NCI Yeast Anticancer Drug Screen. Data for the mlh1 strain (AID 171);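 further: 0% = growth of vehicle-treated control cultures of the same strain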; details: S. cerevisiae mlh1 strain growth inhibition, hits give high values
Outline: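 Inhibition values reflect reduced yeast growth in the presence of compound, referenced to vehicle controls, using a strain chosen for its alteration in DNA repair or cell cycle control.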

[14] = NCI Yeast Anticancer Drug Screen. Data for the sgs1 strain (AID 173);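 further: 0% = growth of vehicle-only control cultures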; details: S. cerevisiae sgs1 mutant, hits give high values
Outline: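 Vehicle-treated cultures served as reference for growth inhibition of a yeast strain altered in DNA damage repair or cell cycle control after compound exposure.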

[15] = NCI Yeast Anticancer Drug Screen. Data for the mlh1 rad18 strain (AID 175); details: S. cerevisiae mlh1 rad18 strain growth inhibition, hits give high values
Outline: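 Inhibition values reflect reduced growth of mutant yeast versus vehicle-treated controls following compound exposure; the mutations affect DNA damage repair.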

[16] = NCI Yeast Anticancer Drug Screen. Data for the rad18 strain (AID 177); details: S. cerevisiae rad18 mutant growth inhibition, hits give high values
Outline: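 Steps: expose repair-mutant yeast to compound; measure growth; express as inhibition relative to vehicle control.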

[17] = at 5.0 µM (retest, dose inferred, filed as 0.5)
[18] = at 50.0 µM (retest, dose inferred, filed as 5.0)

CN(CCc1ccc(Br)cc1)CCN1CCCCC1
growth inhibition ([1]; at 1.2 µM): 19%
growth inhibition ([1]; at 3.7 µM): 26%
growth inhibition ([1]; at 11.0 µM): 51%
growth inhibition ([1]; at 33.0 µM): 81% (active)
growth inhibition ([1]; at 100.0 µM): 98% (active)
growth inhibition ([2]; at 1.2 µM): 8%
growth inhibition ([2]; at 3.7 µM): 16%
growth inhibition ([2]; at 11.0 µM): 20%
growth inhibition ([2]; at 33.0 µM): 60%
growth inhibition ([2]; at 100.0 µM): 97% (active)
growth inhibition ([3]; at 1.2 µM): -1%
growth inhibition ([3]; at 3.7 µM): 0%
growth inhibition ([3]; at 11.0 µM): -1%
growth inhibition ([3]; at 33.0 µM): 0%
growth inhibition ([3]; at 100.0 µM): 6%
growth inhibition ([4]; at 1.2 µM): 7%
growth inhibition ([4]; at 3.7 µM): 20%
growth inhibition ([4]; at 11.0 µM): 70% (active)
growth inhibition ([4]; at 33.0 µM): 94% (active)
growth inhibition ([4]; at 100.0 µM): 99% (active)
growth inhibition ([5]; at 1.2 µM): 15%
growth inhibition ([5]; at 3.7 µM): 18%
growth inhibition [5, 17]: 9%
growth inhibition ([5]; at 11.0 µM): 38%
growth inhibition ([5]; at 33.0 µM): 91% (active)
growth inhibition [5, 18]: 74% (active)
growth inhibition ([5]; at 50.0 µM): 78.3% (active)
growth inhibition ([5]; at 100.0 µM): 98% (active)
growth inhibition ([6]; at 1.2 µM): 17%
growth inhibition ([6]; at 3.7 µM): 24%
growth inhibition [6, 17]: 13%
growth inhibition ([6]; at 11.0 µM): 35%
growth inhibition ([6]; at 33.0 µM): 74% (active)
growth inhibition [6, 18]: 73% (active)
growth inhibition ([6]; at 50.0 µM): 86.7% (active)
growth inhibition ([6]; at 100.0 µM): 99% (active)
growth inhibition ([7]; at 1.2 µM): 31%
growth inhibition ([7]; at 3.7 µM): 49%
growth inhibition ([7]; at 11.0 µM): 68%
growth inhibition ([7]; at 33.0 µM): 97% (active)
growth inhibition ([7]; at 100.0 µM): 98% (active)
growth inhibition [8, 17]: 30%
growth inhibition [8, 18]: 86% (active)
growth inhibition ([8]; at 50.0 µM): 92.5% (active)
growth inhibition ([9]; at 1.2 µM): 15%
growth inhibition ([9]; at 3.7 µM): 26%
growth inhibition ([9]; at 11.0 µM): 46%
growth inhibition ([9]; at 33.0 µM): 78% (active)
growth inhibition ([9]; at 100.0 µM): 98% (active)
growth inhibition [10, 17]: 55%
growth inhibition [10, 18]: 88% (active)
growth inhibition ([10]; at 50.0 µM): 83.2% (active)
growth inhibition ([11]; at 1.2 µM): 20%
growth inhibition ([11]; at 3.7 µM): 29%
growth inhibition [11, 17]: 20%
growth inhibition ([11]; at 11.0 µM): 60%
growth inhibition ([11]; at 33.0 µM): 94% (active)
growth inhibition [11, 18]: 88% (active)
growth inhibition ([11]; at 50.0 µM): 91% (active)
growth inhibition ([11]; at 100.0 µM): 98% (active)
growth inhibition ([12]; at 1.2 µM): 8%
growth inhibition ([12]; at 3.7 µM): 23%
growth inhibition ([12]; at 11.0 µM): 47%
growth inhibition ([12]; at 33.0 µM): 93% (active)
growth inhibition ([12]; at 100.0 µM): 99% (active)
growth inhibition ([13]; at 1.2 µM): 11%
growth inhibition ([13]; at 3.7 µM): 22%
growth inhibition ([13]; at 11.0 µM): 41%
growth inhibition ([13]; at 33.0 µM): 82% (active)
growth inhibition ([13]; at 100.0 µM): 99% (active)
growth inhibition ([14]; at 1.2 µM): 16%
growth inhibition ([14]; at 3.7 µM): 41%
growth inhibition ([14]; at 11.0 µM): 65%
growth inhibition ([14]; at 33.0 µM): 96% (active)
growth inhibition ([14]; at 100.0 µM): 99% (active)
growth inhibition [15, 17]: 6%
growth inhibition [15, 18]: 86% (active)
growth inhibition ([15]; at 50.0 µM): 92.5% (active)
growth inhibition ([16]; at 1.2 µM): 27%
growth inhibition ([16]; at 3.7 µM): 53%
growth inhibition ([16]; at 11.0 µM): 54%
growth inhibition ([16]; at 33.0 µM): 94% (active)
growth inhibition ([16]; at 100.0 µM): 98% (active)

CCNC(=O)OCC1C2=C(C(=O)C(C)=C(N)C2=O)N2CC3C(N3C)C12OC (stereo unspecified)
growth inhibition ([1]; at 1.2 µM): 4%
growth inhibition ([1]; at 3.7 µM): 25%
growth inhibition ([1]; at 11.0 µM): 25%
growth inhibition ([1]; at 33.0 µM): 63%
growth inhibition ([1]; at 100.0 µM): 81% (active)
growth inhibition ([2]; at 1.2 µM): -19%
growth inhibition ([2]; at 3.7 µM): -16%
growth inhibition ([2]; at 11.0 µM): -4%
growth inhibition ([2]; at 33.0 µM): 23%
growth inhibition ([2]; at 100.0 µM): 67%
growth inhibition ([3]; at 1.2 µM): 6%
growth inhibition ([3]; at 3.7 µM): -12%
growth inhibition ([3]; at 11.0 µM): -6%
growth inhibition ([3]; at 33.0 µM): 13%
growth inhibition ([3]; at 100.0 µM): 41%
growth inhibition ([4]; at 1.2 µM): 2%
growth inhibition ([4]; at 3.7 µM): 2%
growth inhibition ([4]; at 11.0 µM): 21%
growth inhibition ([4]; at 33.0 µM): 37%
growth inhibition ([4]; at 100.0 µM): 74% (active)
growth inhibition ([5]; at 1.2 µM): 14%
growth inhibition ([5]; at 3.7 µM): 15%
growth inhibition [5, 17]: 34%
growth inhibition ([5]; at 11.0 µM): 19%
growth inhibition ([5]; at 33.0 µM): 57%
growth inhibition [5, 18]: 70% (active)
growth inhibition ([5]; at 50.0 µM): 58%
growth inhibition ([5]; at 100.0 µM): 78% (active)
growth inhibition ([6]; at 1.2 µM): 9%
growth inhibition ([6]; at 3.7 µM): 13%
growth inhibition [6, 17]: 23%
growth inhibition ([6]; at 11.0 µM): 18%
growth inhibition ([6]; at 33.0 µM): 58%
growth inhibition [6, 18]: 71% (active)
growth inhibition ([6]; at 50.0 µM): 63.6%
growth inhibition ([6]; at 100.0 µM): 87% (active)
growth inhibition ([7]; at 1.2 µM): -9%
growth inhibition ([7]; at 3.7 µM): -5%
growth inhibition ([7]; at 11.0 µM): 8%
growth inhibition ([7]; at 33.0 µM): 45%
growth inhibition ([7]; at 100.0 µM): 78% (active)
growth inhibition [8, 17]: 23%
growth inhibition [8, 18]: 68%
growth inhibition ([8]; at 50.0 µM): 47.6%
growth inhibition ([9]; at 1.2 µM): 4%
growth inhibition ([9]; at 3.7 µM): 4%
growth inhibition ([9]; at 11.0 µM): 19%
growth inhibition ([9]; at 33.0 µM): 41%
growth inhibition ([9]; at 100.0 µM): 80% (active)
growth inhibition [10, 17]: 14%
growth inhibition [10, 18]: 50%
growth inhibition ([10]; at 50.0 µM): 44.7%
growth inhibition ([11]; at 1.2 µM): 13%
growth inhibition ([11]; at 3.7 µM): 9%
growth inhibition [11, 17]: 21%
growth inhibition ([11]; at 11.0 µM): 10%
growth inhibition ([11]; at 33.0 µM): 36%
growth inhibition [11, 18]: 50%
growth inhibition ([11]; at 50.0 µM): 21.8%
growth inhibition ([11]; at 100.0 µM): 71% (active)
growth inhibition ([12]; at 1.2 µM): -37%
growth inhibition ([12]; at 3.7 µM): -32%
growth inhibition ([12]; at 11.0 µM): -28%
growth inhibition ([12]; at 33.0 µM): 6%
growth inhibition ([12]; at 100.0 µM): 34%
growth inhibition ([13]; at 1.2 µM): 15%
growth inhibition ([13]; at 3.7 µM): 18%
growth inhibition ([13]; at 11.0 µM): 32%
growth inhibition ([13]; at 33.0 µM): 56%
growth inhibition ([13]; at 100.0 µM): 84% (active)
growth inhibition ([14]; at 1.2 µM): 4%
growth inhibition ([14]; at 3.7 µM): 16%
growth inhibition ([14]; at 11.0 µM): 29%
growth inhibition ([14]; at 33.0 µM): 59%
growth inhibition ([14]; at 100.0 µM): 81% (active)
growth inhibition [15, 17]: 73% (active)
growth inhibition [15, 18]: 92% (active)
growth inhibition ([15]; at 50.0 µM): 70.8% (active)
growth inhibition ([16]; at 1.2 µM): 13%
growth inhibition ([16]; at 3.7 µM): 40%
growth inhibition ([16]; at 11.0 µM): 72% (active)
growth inhibition ([16]; at 33.0 µM): 89% (active)
growth inhibition ([16]; at 100.0 µM): 91% (active)
